Results on nine compounds are retold here after the supplement of paper PMC7156485.

Settings in all cases: concentration: 10 µM; 24 h
For test [1], the system named is HCC1569. The test is described as follows: cell number relative to DMSO (% of DMSO); higher = more cells (less growth inhibition / toxicity). A digest of the protocol:
(§1)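 Treatment: HCC1569 and TDF cells, 800 per well in 384-well plates with RPMI and 10% FBS, were given compounds at 10 µM for 24 h at 37 °C, in triplicate. Readout: after 3.7% formaldehyde fixation, cells were stained with a rabbit anti-H1.0 antibody, an AlexaFluor 647 secondary and DAPI. Reported values are H1.0 nuclear intensity or cell number as percent of the plate control, taken as the median of replicates, with positional smoothing for HCC1569.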

Test [2] deals with TDF. The description is as above. A digest of the protocol: as §1
The test system of test [3] is TDF. The experiment in a line: H1.0 immunofluorescence intensity relative to DMSO (% of DMSO); higher = stronger H1.0 induction, active = 120 or more. A digest of the protocol:
as §1

The test system of test [4] is HCC1569. The experiment in a line: H1.0 immunofluorescence intensity relative to DMSO (% of DMSO); higher = stronger H1.0 induction, active = 140 or more. The gist of the method:
as §1
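Throughout, for H1.0 immunofluorescence intensity relative to DMSO: TDF is a line of transformed human dermal fibroblasts of mesenchymal origin.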
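Throughout, for cell number relative to DMSO: TDF denotes transformed human dermal fibroblasts of mesenchymal origin.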

Regarding `COc1ccc(Cl)cc1C(=O)NCCc1ccc(S(=O)(=O)NC(=O)NC2CCCCC2)cc1` [Glyburide], the cell number with HCC1569 [1] was 107; in the test with TDF [2], 102. Moreover, the figures for the H1.0 immunofluorescence intensity in the test on TDF [3] and with HCC1569 [4] were 90.2 (inactive) and 109 (inactive), respectively.
Taken in the same sequence, the figures for `CCCCCC(O)CC=C1C(=O)C=CC1CC=CCCCC(=O)O` (stereo unspecified) [D12-Prostaglandin J2] were 108, 96.8, 103 (inactive) and 106 (inactive).
Taken in the same sequence, the figures for `O=C(NC(Cc1ccccc1)C(=O)CCl)OCc1ccccc1` [Z-L-Phe chloromethyl ketone] were 54.9, 52.5, 120 (inactive) and 116 (inactive).
As for `O=c1[nH]c2cc(C(F)(F)F)ccc2n1-c1cc(C(F)(F)F)ccc1O`, the results for the cell number with HCC1569 [1] and with TDF [2] were 101 and 95.9, respectively. The figures for the H1.0 immunofluorescence intensity in the test with TDF [3] and in the test on HCC1569 [4] were 96.6 (inactive) and 98.4 (inactive), respectively.
On the same counts, the results for `NCC1CCC(C(=O)O)CC1` (stereo unspecified) [Tranexamic acid] are 99.5, 104, 87.9 (inactive) and 111 (inactive).
Taken in the same sequence, the figures for `CN(C)CCN1C(=O)c2ccccc2N(C)c2ccccc21` [Dibenzepine] were 102, 112, 97.7 (inactive) and 111 (inactive).
On the same counts, the results for `CCCCCC=CCC=CCC=CCC=CCCCC(=O)OC(CO)COC(=O)CCCCCCCCCCCCCCCCC` (stereo unspecified) [1-Stearoyl-2-arachidonoyl-glycerol] are 100, 104, 98.4 (inactive) and 98 (inactive).
On to `CCCCCC=CCC=CC=CC=CC(SCC(N)C(=O)O)C(O)CCCC(=O)O` (stereo unspecified) [Leukotriene E4], for which the cell number is 103 in the test on HCC1569 [1] and 101 with TDF [2]. In addition, the figures for the H1.0 immunofluorescence intensity in the test with TDF [3] and in the test on HCC1569 [4] were 92.6 (inactive) and 102 (inactive), respectively.
Taken in the same sequence, the figures for `CC(C)NNC(=O)c1ccncc1.O=P(O)(O)O` [Iproniazid phosphate] were 116, 119, 93.8 (inactive) and 85 (inactive).
